Our source for the inhibition values is ChEMBL document CHEMBL1961873, “Compounds: GSK PKIS; Assays: Nanosyn kinase panel” (2012).

Test [1] addresses Macrophage-stimulating protein receptor (Homo sapiens) (UniProt Q04912). The settings on record: at 0.1 µM.
Test [2] shares this target. The following applies: at 1 µM.
In test [3] the target is Proto-oncogene tyrosine-protein kinase ROS (Homo sapiens) (UniProt P08922). The following applies: at 0.1 µM.
Test [4] shares this target. The settings on record: at 1 µM.
The target in test [5] is Proto-oncogene tyrosine-protein kinase Src (Homo sapiens) (UniProt P12931). The settings on record: at 0.1 µM.
The target is the same in test [6]. The settings on record: at 1 µM.
The target in test [7] is Tyrosine-protein kinase Srms (Homo sapiens) (UniProt Q9H3Y6). The following applies: at 0.1 µM.
Test [8] shares this target. The following applies: at 1 µM.
The target in test [9] is Tyrosine-protein kinase SYK (Homo sapiens) (UniProt P43405). The settings on record: at 0.1 µM.
For test [10] the target is unchanged. The settings on record: at 1 µM.
Test [11] has as its target T1, Tyrosine-protein kinase Tec (Homo sapiens) (UniProt P42680).
T1 sequence (whole entry): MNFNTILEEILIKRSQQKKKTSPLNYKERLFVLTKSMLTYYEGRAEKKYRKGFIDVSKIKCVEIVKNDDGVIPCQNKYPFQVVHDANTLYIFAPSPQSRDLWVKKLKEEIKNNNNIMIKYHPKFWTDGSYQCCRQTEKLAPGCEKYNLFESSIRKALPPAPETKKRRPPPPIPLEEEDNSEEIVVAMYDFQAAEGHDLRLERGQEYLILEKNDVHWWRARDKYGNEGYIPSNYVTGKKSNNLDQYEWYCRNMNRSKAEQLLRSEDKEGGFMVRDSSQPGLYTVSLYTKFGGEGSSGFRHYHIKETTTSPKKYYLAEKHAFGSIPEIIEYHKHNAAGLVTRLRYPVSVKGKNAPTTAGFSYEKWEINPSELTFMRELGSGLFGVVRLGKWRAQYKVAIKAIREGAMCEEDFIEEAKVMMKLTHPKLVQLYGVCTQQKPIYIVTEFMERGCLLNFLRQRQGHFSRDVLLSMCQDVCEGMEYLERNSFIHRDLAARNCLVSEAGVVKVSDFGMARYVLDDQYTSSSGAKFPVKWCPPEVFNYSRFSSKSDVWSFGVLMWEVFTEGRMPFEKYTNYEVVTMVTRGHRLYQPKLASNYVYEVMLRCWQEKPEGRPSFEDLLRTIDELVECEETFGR
The following applies: at 0.1 µM.

The target in test [12] is T1, Tyrosine-protein kinase Tec (Homo sapiens). The following applies: at 1 µM.
In test [13] the target is Angiopoietin-1 receptor (Homo sapiens) (UniProt Q02763). The following applies: at 0.1 µM.
Test [14] has the same target. The following applies: at 1 µM.
The target of test [15] is T2, Non-receptor tyrosine-protein kinase TNK1 (Homo sapiens) (UniProt Q13470).
T2 sequence (whole entry): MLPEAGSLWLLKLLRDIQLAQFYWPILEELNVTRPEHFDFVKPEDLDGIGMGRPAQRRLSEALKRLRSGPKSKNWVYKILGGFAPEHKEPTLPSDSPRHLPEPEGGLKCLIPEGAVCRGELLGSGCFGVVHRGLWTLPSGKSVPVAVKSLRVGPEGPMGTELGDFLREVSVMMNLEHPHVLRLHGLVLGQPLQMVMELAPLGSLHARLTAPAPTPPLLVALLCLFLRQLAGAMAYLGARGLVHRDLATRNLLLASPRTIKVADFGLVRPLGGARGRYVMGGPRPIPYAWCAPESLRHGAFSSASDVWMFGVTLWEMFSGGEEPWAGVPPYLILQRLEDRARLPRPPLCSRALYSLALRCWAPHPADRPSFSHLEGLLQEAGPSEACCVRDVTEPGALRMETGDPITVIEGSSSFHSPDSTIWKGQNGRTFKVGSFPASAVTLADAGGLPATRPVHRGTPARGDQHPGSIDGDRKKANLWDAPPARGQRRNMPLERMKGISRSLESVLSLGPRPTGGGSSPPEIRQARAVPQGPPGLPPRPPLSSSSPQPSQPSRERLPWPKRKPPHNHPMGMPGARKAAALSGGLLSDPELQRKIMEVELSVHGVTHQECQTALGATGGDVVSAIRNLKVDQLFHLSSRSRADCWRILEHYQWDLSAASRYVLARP
The following applies: at 0.1 µM.

In test [16] the target is T2, Non-receptor tyrosine-protein kinase TNK1 (Homo sapiens). The following applies: at 1 µM.
For test [17], the target named is Activated CDC42 kinase 1 (Homo sapiens) (UniProt Q07912). The following applies: at 0.1 µM.
The target is the same in test [18]. The following applies: at 1 µM.
In test [19] the target is High affinity nerve growth factor receptor (Homo sapiens) (UniProt P04629). The settings on record: at 0.1 µM.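 Also: each value is a mean of replicate percent inhibition readings against TRKA kinase.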
For test [20], the system named is Proto-oncogene tyrosine-protein kinase receptor Ret (Homo sapiens), P07949 [Y791F]. The following applies: at 1 µM.

SMILES strings stand for the structures.

Chain of Proto-oncogene tyrosine-protein kinase receptor Ret (Homo sapiens), P07949 [Y791F] (P07949 whole entry Y791F): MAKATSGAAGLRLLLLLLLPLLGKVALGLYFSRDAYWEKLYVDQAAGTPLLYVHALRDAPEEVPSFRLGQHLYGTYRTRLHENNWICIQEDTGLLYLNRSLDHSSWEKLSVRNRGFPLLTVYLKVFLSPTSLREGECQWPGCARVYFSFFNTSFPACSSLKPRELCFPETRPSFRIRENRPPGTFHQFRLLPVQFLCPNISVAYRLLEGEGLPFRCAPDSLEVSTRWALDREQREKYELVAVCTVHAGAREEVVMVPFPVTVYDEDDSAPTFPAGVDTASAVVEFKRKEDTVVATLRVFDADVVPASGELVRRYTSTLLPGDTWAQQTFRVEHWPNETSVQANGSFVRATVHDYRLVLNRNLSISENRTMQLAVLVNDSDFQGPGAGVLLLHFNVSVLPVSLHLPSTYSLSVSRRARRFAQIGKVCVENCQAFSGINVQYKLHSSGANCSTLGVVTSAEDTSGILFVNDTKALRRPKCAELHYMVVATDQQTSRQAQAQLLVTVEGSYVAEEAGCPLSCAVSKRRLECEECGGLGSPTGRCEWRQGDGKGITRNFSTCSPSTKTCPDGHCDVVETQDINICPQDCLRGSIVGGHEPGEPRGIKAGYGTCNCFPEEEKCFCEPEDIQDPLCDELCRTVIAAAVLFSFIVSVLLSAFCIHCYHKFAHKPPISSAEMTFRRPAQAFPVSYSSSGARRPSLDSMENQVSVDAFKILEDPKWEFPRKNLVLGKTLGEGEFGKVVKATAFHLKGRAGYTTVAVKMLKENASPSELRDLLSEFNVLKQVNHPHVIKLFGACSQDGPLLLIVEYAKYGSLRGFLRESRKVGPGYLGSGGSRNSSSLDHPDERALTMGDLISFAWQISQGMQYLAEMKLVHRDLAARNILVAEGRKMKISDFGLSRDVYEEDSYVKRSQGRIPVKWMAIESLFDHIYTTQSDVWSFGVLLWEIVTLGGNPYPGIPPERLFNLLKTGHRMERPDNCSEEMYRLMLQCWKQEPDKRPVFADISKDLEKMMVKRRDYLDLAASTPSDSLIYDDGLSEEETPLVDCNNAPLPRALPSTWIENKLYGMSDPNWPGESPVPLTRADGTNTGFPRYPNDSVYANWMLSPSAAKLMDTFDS
Chain of Macrophage-stimulating protein receptor (Homo sapiens) (Q04912 25-304 limits assumed): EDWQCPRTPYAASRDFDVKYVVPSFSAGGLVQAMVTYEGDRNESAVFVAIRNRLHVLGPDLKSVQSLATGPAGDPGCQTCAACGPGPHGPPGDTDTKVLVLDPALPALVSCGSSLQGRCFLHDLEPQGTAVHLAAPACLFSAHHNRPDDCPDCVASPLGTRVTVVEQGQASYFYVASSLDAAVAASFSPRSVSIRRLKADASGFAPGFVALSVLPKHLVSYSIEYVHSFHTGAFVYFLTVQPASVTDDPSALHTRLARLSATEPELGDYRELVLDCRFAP
Chain of Macrophage-stimulating protein receptor (Homo sapiens) (Q04912 310-1400 limits assumed): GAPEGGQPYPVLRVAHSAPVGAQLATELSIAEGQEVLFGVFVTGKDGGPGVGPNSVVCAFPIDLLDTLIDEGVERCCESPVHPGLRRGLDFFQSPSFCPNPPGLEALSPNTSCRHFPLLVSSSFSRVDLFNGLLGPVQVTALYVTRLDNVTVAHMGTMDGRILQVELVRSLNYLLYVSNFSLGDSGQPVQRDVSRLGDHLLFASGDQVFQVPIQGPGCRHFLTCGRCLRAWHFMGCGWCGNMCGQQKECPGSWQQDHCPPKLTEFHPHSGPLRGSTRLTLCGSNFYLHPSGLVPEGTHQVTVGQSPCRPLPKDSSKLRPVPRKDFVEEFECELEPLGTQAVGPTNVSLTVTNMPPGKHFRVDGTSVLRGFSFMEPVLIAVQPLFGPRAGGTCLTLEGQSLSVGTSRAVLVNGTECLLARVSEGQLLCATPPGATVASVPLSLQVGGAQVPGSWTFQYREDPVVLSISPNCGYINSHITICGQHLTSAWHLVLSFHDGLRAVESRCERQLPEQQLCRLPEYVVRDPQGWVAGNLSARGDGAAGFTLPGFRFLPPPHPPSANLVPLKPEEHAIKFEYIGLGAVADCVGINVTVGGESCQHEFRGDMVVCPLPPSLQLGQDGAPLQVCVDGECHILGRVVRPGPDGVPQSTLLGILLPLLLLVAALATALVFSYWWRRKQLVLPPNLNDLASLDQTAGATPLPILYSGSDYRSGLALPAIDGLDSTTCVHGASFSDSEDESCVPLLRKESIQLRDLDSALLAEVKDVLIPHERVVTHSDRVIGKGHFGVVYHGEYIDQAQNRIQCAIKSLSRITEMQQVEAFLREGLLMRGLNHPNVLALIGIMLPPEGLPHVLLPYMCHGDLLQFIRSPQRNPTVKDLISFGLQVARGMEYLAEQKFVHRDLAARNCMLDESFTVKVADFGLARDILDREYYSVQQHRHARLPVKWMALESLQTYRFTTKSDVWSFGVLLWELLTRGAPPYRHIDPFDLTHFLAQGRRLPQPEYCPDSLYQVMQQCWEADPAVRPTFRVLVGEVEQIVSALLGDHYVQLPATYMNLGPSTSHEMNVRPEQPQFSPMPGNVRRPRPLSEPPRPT
Chain of Proto-oncogene tyrosine-protein kinase Src (Homo sapiens) (P12931 2-536 limits assumed): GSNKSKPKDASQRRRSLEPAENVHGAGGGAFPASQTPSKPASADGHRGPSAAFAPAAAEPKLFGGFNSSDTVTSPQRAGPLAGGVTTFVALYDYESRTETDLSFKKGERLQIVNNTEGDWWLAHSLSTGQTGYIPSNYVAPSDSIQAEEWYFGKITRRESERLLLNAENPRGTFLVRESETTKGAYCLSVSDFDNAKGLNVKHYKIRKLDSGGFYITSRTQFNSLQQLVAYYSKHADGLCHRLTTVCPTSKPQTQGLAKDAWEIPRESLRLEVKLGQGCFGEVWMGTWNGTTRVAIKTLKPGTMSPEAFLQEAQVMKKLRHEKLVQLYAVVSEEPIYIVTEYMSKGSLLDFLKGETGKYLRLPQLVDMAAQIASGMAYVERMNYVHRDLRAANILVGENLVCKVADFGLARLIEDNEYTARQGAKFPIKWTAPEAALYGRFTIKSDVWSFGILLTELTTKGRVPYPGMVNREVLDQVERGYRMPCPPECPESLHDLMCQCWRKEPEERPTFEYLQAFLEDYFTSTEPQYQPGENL
Chain of Tyrosine-protein kinase Srms (Homo sapiens) (Q9H3Y6 whole entry): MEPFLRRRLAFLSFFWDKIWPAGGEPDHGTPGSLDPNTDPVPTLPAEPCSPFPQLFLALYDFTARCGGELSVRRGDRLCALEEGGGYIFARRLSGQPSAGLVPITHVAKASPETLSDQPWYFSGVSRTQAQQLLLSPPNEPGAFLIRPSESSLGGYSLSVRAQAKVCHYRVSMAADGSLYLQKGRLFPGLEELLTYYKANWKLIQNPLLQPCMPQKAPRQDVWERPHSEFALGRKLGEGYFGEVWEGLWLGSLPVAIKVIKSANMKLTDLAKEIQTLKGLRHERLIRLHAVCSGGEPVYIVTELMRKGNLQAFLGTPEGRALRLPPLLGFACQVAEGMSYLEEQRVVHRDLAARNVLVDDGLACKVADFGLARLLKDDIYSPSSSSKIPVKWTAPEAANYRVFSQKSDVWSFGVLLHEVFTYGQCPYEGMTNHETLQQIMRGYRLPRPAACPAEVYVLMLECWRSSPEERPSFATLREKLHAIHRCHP
Chain of High affinity nerve growth factor receptor (Homo sapiens) (P04629 33-796 limits assumed): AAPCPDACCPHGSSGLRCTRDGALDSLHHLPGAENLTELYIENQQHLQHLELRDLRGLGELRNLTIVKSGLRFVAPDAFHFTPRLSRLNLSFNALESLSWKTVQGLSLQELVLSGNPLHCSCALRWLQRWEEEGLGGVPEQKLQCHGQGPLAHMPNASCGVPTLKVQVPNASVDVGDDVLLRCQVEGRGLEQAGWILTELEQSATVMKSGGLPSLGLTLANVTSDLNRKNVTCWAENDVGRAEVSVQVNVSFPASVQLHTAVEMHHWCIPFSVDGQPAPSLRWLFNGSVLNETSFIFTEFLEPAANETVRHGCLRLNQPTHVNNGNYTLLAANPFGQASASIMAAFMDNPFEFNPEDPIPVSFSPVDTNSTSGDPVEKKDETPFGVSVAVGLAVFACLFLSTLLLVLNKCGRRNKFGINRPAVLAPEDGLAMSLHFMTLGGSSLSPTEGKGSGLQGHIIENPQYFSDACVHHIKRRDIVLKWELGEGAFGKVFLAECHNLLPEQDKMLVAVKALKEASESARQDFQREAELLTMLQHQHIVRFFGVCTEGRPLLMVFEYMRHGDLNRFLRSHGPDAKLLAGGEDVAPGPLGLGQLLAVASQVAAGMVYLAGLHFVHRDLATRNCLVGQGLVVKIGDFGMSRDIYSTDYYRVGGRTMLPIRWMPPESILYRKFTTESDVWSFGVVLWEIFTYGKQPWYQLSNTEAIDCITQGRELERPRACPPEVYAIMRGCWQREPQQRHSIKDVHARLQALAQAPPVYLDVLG

`Cn1cc(C=C2C(=O)Nc3cccnc32)c2ccccc21`: the inhibition (in general, the change of the read-out against control, counted positive when it falls) was 3.7% in test [1]; 0.13% in test [2]; 4.42% in test [3]; 10.1% in test [4]; 12.8% in test [5]; 42.2% in test [6]. In addition, the inhibition in test [7] was -1.82%; in test [8], 0.18%; in [9], 3.56%; in test [10], -2.64%; in [11], 2.46%; in test [12], 8.75%. Further, the inhibition in [13] came to 2.82%; in test [14], 5.24%; in [15], 4.27%; in test [16] it was 9.9%; in test [17] it was 0.71%; in [18], 1.72%. In addition, the inhibition in test [19] was 13.9%.
Take `COc1ccccc1Nc1ncc(-c2ccccc2)o1`: the inhibition in test [1] was 6.08%; in test [2] it was 1.59%; in test [3], 5.04%; in [4], 11.2%; in [5], 8.59%; in test [6] it was 11.2%. Moreover, the inhibition in test [7] was -1.24%; in test [8], 2.11%; in test [9], -1.37%; in test [10] it was -4.41%; in [11] it was 2.21%; in [12], 7.28%. Further, the inhibition was 0.33% in test [13]; 6.44% in test [14]; 3.82% in test [15]; 13.8% in test [16]; 0.63% in test [17]; 3.33% in [18]. Also, in test [19], the inhibition was 1.73%.
Regarding `COc1cc2c(cc1Nc1nc(N3CCc4ccccc43)c3cc[nH]c3n1)N(C(=O)CN(C)C)CC2`, the inhibition in [20] is 8.94%; in test [1], -4.18%; in [2], 4.66%; in test [3], 70.2%; in test [4] it was 79.2%; in test [5], 1.56%. Also, the inhibition was 8.12% in [6]; 0.05% in test [7]; -1.29% in [8]; 0.91% in [9]; -0.01% in test [10]; 2.67% in test [11]. In addition, the inhibition in test [12] was 7.6%; in test [13] it was -0.77%; in test [14] it was 1.37%; in test [15] it was 1.17%; in test [16], 12%; in [17], 0.63%. Besides, the inhibition came to 1.93% in test [18] and 0.79% in test [19].
For `COC(=O)Nc1nc2cc(Oc3cccc(NC(=O)Nc4cc(C(F)(F)F)ccc4F)c3)ccc2[nH]1`, the inhibition is 38.9% in [20]; 6.28% in test [1]; -2.46% in test [2]; 1.83% in test [3]; 2.46% in [4]; 9.23% in test [5]. Besides, the inhibition in test [6] was 5.13%; in test [7], 0.35%; in test [8], -1.15%; in [9], 0.17%; in test [10], -0.22%; in test [11], 1.48%. Further, the inhibition in [12] is 2.64%; in test [13] it was 1.09%; in test [14] it was 5.44%; in test [15] it was -0.45%; in [16], -3.58%; in test [17] it was -0.5%. Besides, the inhibition in test [18] was -1.08%; in test [19], -2.72%.
For the compound `c1cnn2ncc(-c3ccnc(Nc4ccc5c(c4)OCCO5)n3)c2c1`, the inhibition in [20] was 26.2%; in test [1], 4.39%; in [2] it was 16.8%; in test [3], 79.9%; in test [4], 82.7%; in test [5], -0.83%. Further, the inhibition is 32.3% in [6]; -0.57% in [7]; 1.78% in test [8]; -8.51% in [9]; 13.2% in test [10]; 6.85% in test [11]. For the same compound, the inhibition in [12] is 19.8%; in test [13] it was 3.72%; in test [14], 20.5%; in test [15] it was 18.1%; in test [16], 64.5%; in [17] it was 3.29%. Further, the results for the inhibition in test [18] and in test [19] were 21.7% and 5.45%, respectively.
For `O=C1NC(=O)C(c2ccc(Cl)cc2)=C1Nc1ccc(Cl)c(C(=O)O)c1`, the inhibition in [20] is -1.73%; in test [1], -4.02%; in test [2], 2.12%; in test [3], 1.45%; in [4] it was 3.13%; in test [5] it was 0.48%. Further, the inhibition in [6] was -1.52%; in test [7] it was 0.85%; in [8], 2.75%; in test [9] it was -1%; in test [10], -0.32%; in test [11], -1.66%. The inhibition was -1.1% in [12]; -0.19% in [13]; 3.01% in test [14]; -3.22% in test [15]; 0.53% in [16]; -0.36% in test [17]. Besides, the inhibition in [18] is -0.48%; in [19], 0.44%.
For the compound `CCc1cccc(NC(=O)Nc2ccc(Oc3ccc4nc(NC(=O)OC)[nH]c4c3)cc2)c1`, the inhibition in test [20] was 74.6%; in test [1], 5.94%; in [2], 5.62%; in [3] it was -0.48%; in test [4] it was 0.49%; in test [5], 0.79%. The inhibition in test [6] is 5.84%; in [7], 0.61%; in [8] it was 1.28%; in [9], 2.75%; in test [10] it was -0.99%; in [11], 2.07%. Also, the inhibition is 3.91% in test [12]; 46.2% in test [13]; 55.7% in [14]; 3.34% in test [15]; 13.8% in test [16]; -0.42% in test [17]. Further, the inhibition in test [18] was 1.35%; in test [19] it was 30.8%.
